For 25 compounds, outcome results are on record in PubChem BioAssay.

The structures appear in SMILES notation. Entries with a potency or affinity are not part of this list. Activity calls are given as the source filed them. Cut-off not given; nearly all actives show IC50 up to about 0.98 µM.

Sequence of Calcium-dependent protein kinase 1 (Plasmodium falciparum (isolate 3D7)) (P62344 whole entry, looked up): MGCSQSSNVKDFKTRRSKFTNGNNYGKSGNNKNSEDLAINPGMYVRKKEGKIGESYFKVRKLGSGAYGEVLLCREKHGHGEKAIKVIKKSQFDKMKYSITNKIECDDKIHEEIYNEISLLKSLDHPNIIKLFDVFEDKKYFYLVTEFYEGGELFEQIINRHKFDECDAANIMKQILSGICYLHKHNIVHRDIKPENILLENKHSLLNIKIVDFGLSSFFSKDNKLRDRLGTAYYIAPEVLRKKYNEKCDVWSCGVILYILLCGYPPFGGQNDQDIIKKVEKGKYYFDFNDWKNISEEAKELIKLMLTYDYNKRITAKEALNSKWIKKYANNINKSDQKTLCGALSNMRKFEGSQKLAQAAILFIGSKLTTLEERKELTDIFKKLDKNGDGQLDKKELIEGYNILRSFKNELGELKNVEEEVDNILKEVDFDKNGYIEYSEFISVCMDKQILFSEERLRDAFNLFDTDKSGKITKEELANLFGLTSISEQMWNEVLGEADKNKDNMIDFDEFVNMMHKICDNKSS

This assay has as its target Calcium-dependent protein kinase 1 (Plasmodium falciparum (isolate 3D7)) (UniProt P62344). Nature of the assay: PfCDPK1 kinase inhibitors, biochemical, TCAMS library (AID 1159585).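 Further: inhibitors leave more ATP so luminescence rises with inhibition.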 Conditions: recombinant PfCDPK1, Kinase-Glo ATP depletion luminescence.
Turning to `Clc1cccc(Nc2ccc3c(N4CCCCC4)ncnc3n2)c1`, the result was inactive.

In the case of `CC(C)Oc1ccc(C=CC(=O)Nc2noc3ccccc23)cc1`, the outcome was inactive. For `Cc1ccc2nc(C)cc(NN=Cc3ccc([N+](=O)[O-])o3)c2c1`, the result was inactive.

As to `O=C(NC1CC1)c1cnc(N2CCN(Cc3ccc(Cl)cc3)CC2)c(Cl)c1`, the outcome was inactive. As for `Oc1ccc(CCNc2nc(NCCCOc3cc(CN4CCCCC4)ccc3F)nc(N3CCNCC3)n2)cc1`, the outcome was inactive. For `Cc1nc(-c2ccc(-c3ccc(C(=O)Nc4ccc(I)c(OCCN5CCCC5)c4)cc3)c(C)c2)no1` the value was “inactive”; for `c1ccc(C(c2ccccc2)N2CCN(C(c3cccnc3)c3nnnn3C3CCCC3)CC2)cc1` (stereo not given), “inactive”.

As to `Cc1cc(N)c2cc(NC(=O)c3cccc4ccccc34)ccc2n1`, the result was inactive.

Regarding `COCCn1c(Sc2ccc(C#N)c([N+](=O)[O-])c2)nnc1-c1ccc(N(C)C)cc1`, the outcome was inactive. For `COc1ccc(-c2nc3ccc(C)nc3nc2-c2ccc(OC)cc2)cc1`, the result was inactive. For `c1cc(-c2ccc(CN3CCN(c4ccncc4)CC3)cc2)cc(-c2nc3ccccc3[nH]2)c1` the value was “inactive”; for `Cn1nc(-c2ccc(S(=O)(=O)N3CCC(CCN4CCC(c5c[nH]c6ccccc56)CC4)CC3)s2)cc1C(F)(F)F`, “inactive”; for `CCCC(CNC(=O)c1cc2c(Cl)cc(Cl)cc2[nH]1)CNc1cc(=O)c2ccccc2[nH]1` (stereo not given), “inactive”. In the case of `CN1CCC(N2CCC(Oc3cccc(C(=O)NCCCC4CCCC4)c3)CC2)CC1`, the result was inactive. For `CCCc1cc(Cc2cnc(N)nc2N)cc(CCC)c1OCCCCC(=O)O` the value was “inactive”; for `O=C(NCC1CCC(C(=O)NCCN2CCCCC2)CC1)c1ccc(O)c(-c2ccc(Cl)c(Cl)c2)c1` (stereo not given), “inactive”; for `COc1ccc(Cc2c(C)nc3nc(N)nc(N)c3c2C)cc1OC`, “inactive”.

In the case of `CC(C)CCNCc1c(O)ccc2ccccc12`, the outcome was inactive.

`CCn1c(C(C)C)cc2c3c(N)nc(N)nc3ccc21`: the result was inactive. For `COCCn1c(Sc2ncnc3sccc23)nc2ccccc21` the value was “inactive”. With `COc1ccccc1CCNc1nc(C)cc(N[C@@H](Cc2ccccc2)C(=O)NCc2cccs2)n1`, the outcome was inactive.

Turning to `Cc1ccc2c(NN=Cc3cccc([N+](=O)[O-])c3)cc(C)nc2c1`, the outcome was inactive.

Turning to `CCCCCCCN(Cc1ccc(OC(C)(C)C(=O)OCC)cc1)C(=O)Nc1ccccc1OCC`, the result was inactive. For `COc1ccc(CNCc2ccc(-c3ccc(-c4nc5ccc(F)cc5[nH]4)cc3)cc2)cc1` the value was “inactive”. The result for `COc1ccc(OC)c(-c2cccc(-c3cccc(NC(=O)c4ccc([N+](=O)[O-])o4)c3)n2)c1` reads “inactive”.
